CYP2C19 act: cytochrome P450 2C19 (human) activation; P33261; recombinant CYP2C19, luciferin-H EGE luminescence; hits give high values; 0 = fully inhibited enzyme, 1 = untreated enzyme; activation factor at 5 µM; 96,000 tested, under 10 active; AID 1025;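 active = activation factor of at least 2 at 5 µM in the primary screen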;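 note: 0 = wells with 2.5 mM tranylcypromine and 1 = vehicle-only wells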
Target sequence (P33261 whole entry, looked up): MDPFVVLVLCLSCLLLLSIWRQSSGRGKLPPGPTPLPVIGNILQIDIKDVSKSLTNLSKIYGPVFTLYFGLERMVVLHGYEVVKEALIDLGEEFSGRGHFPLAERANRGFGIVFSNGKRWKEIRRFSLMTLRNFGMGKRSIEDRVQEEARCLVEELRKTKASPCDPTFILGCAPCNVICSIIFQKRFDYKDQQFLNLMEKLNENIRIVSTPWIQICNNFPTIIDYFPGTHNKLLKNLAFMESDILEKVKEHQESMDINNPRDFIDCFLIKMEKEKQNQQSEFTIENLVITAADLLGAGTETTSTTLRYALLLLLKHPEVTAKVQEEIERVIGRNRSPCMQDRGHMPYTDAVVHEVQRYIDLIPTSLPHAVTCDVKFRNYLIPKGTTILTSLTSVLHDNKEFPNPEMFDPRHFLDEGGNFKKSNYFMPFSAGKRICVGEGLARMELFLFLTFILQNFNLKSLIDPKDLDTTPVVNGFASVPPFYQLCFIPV
CYP2C19 inhib: inhibitors of human CYP2C19; P33261; CYP2C19 Supersomes, luciferin-H EGE luminescence, 30 min; inhibition, % at 5 µM; hit rate 21% among 96,000; AID 778;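 active = CYP2C19 inhibition above a set limit at 5 µM in the primary screen, cut at about 50% in these data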;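 note: plate controls were negative control wells for no effect and 2.5 mM tranylcypromine positive control for full effect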
CYP2C9 inh: blocks human cytochrome P450 2C9 | hit rate 20% among 96,000 | inhibition, % at 5 µM | CYP2C9 Supersomes, luciferin-H conversion, luminescence | P11712;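 active = blocking of liver enzyme CYP2C9 beyond about 50% at 5 µM, limit read from the data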
sEH inh: blocks human soluble epoxide hydrolase activity. hit rate 0.34% among 91,000. inhibition, % at 2 µM. recombinant human sEH enzymatic activity assay; in the data active = inhibition above about 80%
sEH act: increases human soluble epoxide hydrolase activity; activation, % at 2 µM; hit rate 0.04% among 91,000; AID 717; purified human sEH enzymatic activity, activator screen; in the data active = activation above about 37%
CYP2C9 activ: CYP2C9 (human) activation; activation factor at 5 µM; hit rate 1.4% among 96,000; recombinant CYP2C9, luciferin-H conversion, luminescence; hits give high values; factor 1 = untreated enzyme, 0 = blocked;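 active = activation factor of 2 or more for CYP2C9 at a 5 µM dose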;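 note: 0 = sulfaphenazole-blocked wells and 1 = vehicle-only wells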
* hit, by the source's call; . = no result shown. Rows were chosen to be rich in hits. Some 27% of all compounds tested hit in one or more screens of this group.

SMILES | CYP2C19 act | CYP2C19 inhib | CYP2C9 inh | sEH inh | sEH act | CYP2C9 activ
O=C(CN1CCCN(S(=O)(=O)c2ccc(Br)s2)CC1)Nc1ccc(Cl)cc1 | 0.1 | 88.3* | -22.2 | 11.0 | -11.4 | 1.2
O=C(CSc1nnc(-c2cccnc2)n1-c1ccccc1)NCc1ccc2c(c1)OCO2 | 1 | -2.2 | 18.5 | 0.1 | 0.9 | 0.8
COC(=O)C1=C(C)NC(C)=C(C(=O)OC)C1c1cc2ccc(C)cc2[nH]c1=O | 0.6 | 40.4 | 17.5 | 2.1 | -1.6 | 0.8
CN=C(Nc1ccc(Cl)cc1)c1cccc(C(F)(F)F)c1 | 0.3 | 73.6* | 22.9 | 4.4 | -2.5 | 0.8
COc1ccc(-c2nc(C#N)c(NCCCN(C)C)o2)cc1OC | 1 | -1.6 | -1.0 | 0.0 | 1.5 | 1
CC1(C)Oc2ccc3ccc(=O)oc3c2/C(=C/NCCN/C=C2\C(=O)C(C)(C)Oc3ccc4ccc(=O)oc4c32)C1=O | 0.8 | 20.4 | 1.2 | -4.3 | 5.3 | 1
O=C(NCC1(N2CCOCC2)CCCCC1)c1ccc(Cl)c(S(=O)(=O)NCc2ccco2)c1 | 0.5 | 53.1* | 71.4* | 3.8 | -5.7 | 0.3
CCOC(=O)c1ccccc1NS(=O)(=O)c1ccc(C)cc1 | 0.4 | 59.7* | -31.4 | 0.5 | -3.4 | 1.3
CC(C)C(=O)NCCCc1ccccc1 | 0.8 | 24.5 | 8.7 | -3.5 | 3.2 | 0.9
Cc1cc(N2C(=O)C3C4C=CC(C4)C3C2=O)ccc1Br (stereo unspecified) | 0.3 | 72.8* | 23.9 | -3.3 | 5.4 | 0.8
CN(C1CCCCC1)S(=O)(=O)c1ccc(S(=O)(=O)N2CCN(C(=O)c3ccccc3F)CC2)cc1 | 0.9 | 7.9 | 4.4 | 11.5 | -9.6 | 1
O=C(OCC(=O)N1CCCCCC1)c1n[nH]c(=O)c2ccccc12 | 0.8 | 17.3 | -1.3 | . | . | 1
CCOC(=O)c1cccnc1SCc1cc(=O)n2ccccc2n1 | 0.8 | 18.6 | 34.7 | . | . | 0.7
O=C(CCC1CCCC1)NC1CCCCC1 | 0.4 | 56.9* | 27.9 | 41.8 | -42.6 | 0.7
Cc1cc(N2CCN(c3nnnn3-c3ccccc3)CC2)n2ncnc2n1 | 0.3 | 65.6* | 30.7 | . | . | 0.7
O=C(CSc1nnc(SCc2ccc(Cl)cc2)s1)N1CCN(C(=O)c2ccco2)CC1 | 0.9 | 5.5 | 55.1* | 0.9 | 1.9 | 0.4
CCc1nc(-c2ccccc2O)n(-c2ccccc2)n1 | 0.3 | 74.5* | 18.5 | -4.6 | 8.6 | 0.8
O=C(Nc1ccc(N2CCOCC2)c(Cl)c1)c1ccc(Br)o1 | 0.4 | 57.8* | 50.8* | 7.2 | -7.6 | 0.5
CCN(CC)C(=O)CSc1nc2c(sc(=S)n2-c2ccccc2)c(=O)n1Cc1ccco1 | 0.5 | 49.3 | 67.4* | 5.0 | -3.1 | 0.3
NC(=O)c1oc2ccccc2c1NC(=O)CN1CCCCC1 | 1 | -2.2 | -37.6 | -19.3 | 21.1 | 1.4
Cc1ccc(-c2cc(C(F)F)n3ncc(C(=O)N4CCN(c5ccccn5)CC4)c3n2)cc1 | 0.5 | 46.4 | 56.8* | -7.9 | 7.8 | 0.4
O=C(CCCC(=O)N(CC(=O)NC1CCCC1)C1CCCC1)Nc1ccccn1 | 0.7 | 32.2 | 14.6 | -3.6 | 3.6 | 0.9
O=C(c1nn2cccnc2c1Cl)N1CCN(c2ccccc2)CC1 | . | . | . | 4.5 | -3.3 | .
O=C(/C=C/c1ccccc1Cl)NCc1ccccc1 | 0.9 | 7.6 | -110.0 | 39.1 | -40.2 | 2.1*
CN(C)CCCNC(=O)c1ccc(Cl)c(S(=O)(=O)N(C)c2ccccc2)c1 | 0 | 96.7* | -4.6 | -3.0 | 2.1 | 1
SMILES | CYP2C19 act | CYP2C19 inhib | CYP2C9 inh | sEH inh | sEH act | CYP2C9 activ
Cc1ccc2[nH]c(=O)c(CN(CCO)C(=O)N(C)C)cc2c1 | . | . | . | 6.9 | -1.4 | .
Cc1cc(-n2c(C)cc(C(=O)CSc3nnnn3-c3ccccc3)c2C)no1 | 0.6 | 42.9 | 23.0 | 2.0 | -2.5 | 0.8
Cc1cccn2cc(CCNS(=O)(=O)c3ccc4c(c3)OCCO4)nc12 | 0.6 | 42.3 | -27.4 | -1.1 | 0.4 | 1.3
COc1ccc(C2Oc3ccccc3N2C(C)=O)cc1 (stereo unspecified) | 0.4 | 63.5* | 68.8* | -0.5 | -0.8 | 0.3
CCc1nc2c3cnn(-c4cc(Cl)ccc4C)c3ncn2n1 | 0.1 | 85.4* | 7.0 | 7.6 | -9.3 | 0.9
c1ccc2c(c1)oc1c(NCCCn3ccnc3)ncnc12 | 0.2 | 80.0* | 91.7* | 5.4 | -7.2 | 0.1
O=C(NC12CCC(O)C(SC1)/C2=N/O)c1ccccc1 (stereo unspecified) | 1 | -1.1 | -1.3 | -7.5 | 6.4 | 1
COc1ccccc1OCCSc1nc2ccccc2c(=O)[nH]1 | 0.4 | 59.3* | 42.7 | 14.6 | -12.2 | 0.6
CCn1c(=O)n(CC(=O)Nc2cc(OC)ccc2OC)c(=O)c2ccccc21 | 0.8 | 22.1 | 27.7 | 10.7 | -5.9 | 0.7
O=C(Nc1cccc(Cl)c1)C1CCCN(S(=O)(=O)c2cnc[nH]2)C1 (stereo unspecified) | 0 | 95.2* | 95.6* | . | . | 0
CN=C(Nc1cc(Cl)ccc1Cl)SC1CC(=O)N(c2ccc(C(=O)OC)cc2)C1=O (stereo unspecified) | 0.1 | 91.7* | 99.9* | 18.3 | -15.5 | 0
CCOC(=O)CSC1=C(C#N)C(c2ccc(C)s2)CC(=O)N1 (stereo unspecified) | 0.3 | 71.6* | 95.5* | -4.0 | 3.6 | 0
Fc1ccccc1N1CCN(c2cnc3ccccc3n2)CC1 | 0.7 | 25.4 | 8.0 | 22.4 | -20.7 | 0.9
CSc1nc(-c2ccco2)nn1C(=O)c1ccc(Cl)cc1 | 1.1 | -6.8 | -5.2 | 11.7 | -11.2 | 1.1
COC(=O)c1noc(-c2ccc(OC)cc2)n1 | 1 | 1.5 | -2.6 | -4.2 | 4.1 | 1
O=C(C1CC1)N1CCN=C1SCc1cccc(F)c1 | 0.1 | 89.9* | 26.7 | . | . | 0.7
Cc1c(C)[n+](=O)c(-c2cccs2)c(C)n1[O-] | . | . | . | -4.2 | 2.3 | .
CCOC(=O)c1cnc(SC)nc1Oc1cccc(NS(=O)(=O)c2ccccc2)c1 | 0.8 | 17.9 | 82.4* | -15.0 | 15.3 | 0.2
CNC(=O)CC12CC3CC(CC(C3)C1)C2 | 1 | -0.6 | 2.6 | 1.8 | -5.2 | 1
COc1ccc(/C=C/C(=O)Nc2sc3c(c2C(=O)NCc2cccnc2)CCCC3)cc1 | 0.3 | 74.6* | 97.2* | 5.1 | -6.1 | 0
COc1ccc2oc(=O)c(C(=O)N3CCN(c4ccccc4C)CC3)cc2c1 | 1 | 0.7 | -0.5 | -1.1 | 1.2 | 1
COC(=O)COc1ccc2c(-c3ccc(OC)cc3)cc(=O)oc2c1 | 0.5 | 51.7* | 29.7 | 11.1 | -11.9 | 0.7
COc1ccc(NC(=O)CSc2nc(C)cs2)cc1OC | 0.5 | 47.0 | 43.0 | -19.9 | 19.8 | 0.6
Cc1cccc(N2C(=O)CC(Sc3nc(-c4ccccc4)c4cc(Cl)ccc4n3)C2=O)c1 (stereo unspecified) | 0.7 | 25.1 | 58.3* | -8.0 | 8.3 | 0.4
COc1ccc(CNC(=O)CN2C(=O)C(C)N(c3ccc(C)cc3)C2=O)cc1 (stereo unspecified) | 0.1 | 93.9* | 77.5* | -4.8 | 1.8 | 0.2
Nc1nncn1C(=O)CCCOc1ccc(Cl)cc1Cl | 0.4 | 64.6* | 6.2 | . | . | 0.9
CC(=O)NC(Cc1ccc(F)cc1)C(=O)N1CCN(C(=O)NCc2ccccc2)CC1 (stereo unspecified) | . | . | . | 8.5 | -9.9 | .
COc1ccc(OC)c(NC(=O)Nc2ccccc2C)c1 | 0.3 | 66.8* | 29.2 | -1.8 | 1.4 | 0.7
